Values joined by “and” are separate entries in the source; they are usually repeats but may differ in a detail not shown here. Equal values may be shown once. Compounds without any hit were thinned out: in the full panel of roughly 83,000, 20% have a hit.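 Plates (96-well) were seeded with cells, treated with compound at one concentration, and incubated for 48 hours before percent growth was determined.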 Active and inactive are the calls of the source. Rule for the calls: active = growth percent below 10; inactive = the rest.
Assays:
Assay in all cases: NCI-60 one-dose screen, 48 h (100 = growth as untreated, 0 = no growth, -100 = all killed)
BT-549 breast = system: BT-549 breast
MDA-MB-435 melanoma = system: MDA-MB-435 melanoma
SW-620 colon = system: SW-620 colon
MCF7 breast = system: MCF7 breast
HCT-116 colon = system: HCT-116 colon
HCC-2998 colon = system: HCC-2998 colon
KM12 colon = system: KM12 colon
T-47D breast = details: 10 µM unless noted

Clc1ccc(NC(Nc2ccc(Cl)cc2)C(Cl)(Cl)Cl)cc1
growth (BT-549 breast; 10 µM unless noted): 69.3% (inactive) and 85.8% (inactive)
growth (MDA-MB-435 melanoma; 10 µM unless noted): 62.9% (inactive) and 97.7% (inactive)
growth (SW-620 colon; 10 µM unless noted): 69% (inactive) and 98% (inactive)
growth (MCF7 breast; 10 µM unless noted): 88.9% (inactive) and 92.1% (inactive)
growth (HCT-116 colon; 10 µM unless noted): 61.9% (inactive) and 85.4% (inactive)
growth (HCC-2998 colon; 10 µM unless noted): 80.6% (inactive) and 92.4% (inactive)
growth (KM12 colon; 10 µM unless noted): 48.6% (inactive) and 84.9% (inactive)

CN(C)c1ccc(/C=C(\C#N)c2ccccc2)cc1
growth (T-47D breast): 39.5% (inactive) and 36.1% (inactive) and 29.8% (inactive)
growth (BT-549 breast; 10 µM unless noted): 51.3% (inactive) and 52.8% (inactive) and 49.5% (inactive)
growth (MDA-MB-435 melanoma; 10 µM unless noted): -44.1% (active) and -7.42% (active) and -26.3% (active)
growth (MCF7 breast; 10 µM unless noted): 23.6% (inactive) and 24.5% (inactive) and 33% (inactive)
growth (HCT-116 colon; 10 µM unless noted): 17.4% (inactive) and 27.1% (inactive) and 19.8% (inactive)
growth (HCC-2998 colon; 10 µM unless noted): -28.9% (active) and 68.2% (inactive) and 47.7% (inactive)
growth (KM12 colon; 10 µM unless noted): 13% (inactive) and 38.8% (inactive) and 28.7% (inactive)

c1ccc2c(CC3=NCCN3)cccc2c1
growth (T-47D breast): 106% (inactive) and 111% (inactive)
growth (BT-549 breast; 10 µM unless noted): 101% (inactive) and 96.9% (inactive)
growth (MDA-MB-435 melanoma; 10 µM unless noted): 101% (inactive) and 106% (inactive)
growth (MCF7 breast; 10 µM unless noted): 99.4% (inactive) and 102% (inactive)
growth (HCT-116 colon; 10 µM unless noted): 94.7% (inactive) and 104% (inactive)
growth (HCC-2998 colon; 10 µM unless noted): 97.5% (inactive) and 103% (inactive)
growth (KM12 colon; 10 µM unless noted): 109% (inactive) and 111% (inactive)

Cc1ccc2nc3c(nc2c1)-c1cccc2cccc-3c12
growth (BT-549 breast; 10 µM unless noted): 111% (inactive)
growth (MDA-MB-435 melanoma; 10 µM unless noted): 103% (inactive)
growth (SW-620 colon; 10 µM unless noted): 71.1% (inactive)
growth (MCF7 breast; 10 µM unless noted): 38.3% (inactive)
growth (HCT-116 colon; 10 µM unless noted): 89.4% (inactive)
growth (HCC-2998 colon; 10 µM unless noted): 103% (inactive)
growth (KM12 colon; 10 µM unless noted): 75.4% (inactive)

CNC(=O)c1cc(Oc2ccc(CC(=O)Nc3cc(C(C)(C)C)nn3C)cc2)ccn1
growth (BT-549 breast; 1 µM): 72.6% (inactive)
growth (BT-549 breast; 10 µM): 82.4% (inactive)
growth (BT-549 breast; 30 µM): 81% (inactive)
growth (MDA-MB-435 melanoma; 1 µM): 78.1% (inactive)
growth (MDA-MB-435 melanoma; 10 µM): 61.8% (inactive)
growth (MDA-MB-435 melanoma; 30 µM): 67.9% (inactive)
growth (SW-620 colon; 1 µM): 106% (inactive)
growth (SW-620 colon; 10 µM): 87.2% (inactive)
growth (SW-620 colon; 30 µM): 97.8% (inactive)
growth (MCF7 breast; 1 µM): 61.4% (inactive)
growth (MCF7 breast; 10 µM): 53.5% (inactive)
growth (MCF7 breast; 30 µM): 44.4% (inactive)
growth (HCT-116 colon; 1 µM): 65% (inactive)
growth (HCT-116 colon; 10 µM): 33.9% (inactive)
growth (HCT-116 colon; 30 µM): 47.4% (inactive)
growth (HCC-2998 colon; 1 µM): 107% (inactive)
growth (HCC-2998 colon; 10 µM): 75.3% (inactive)
growth (HCC-2998 colon; 30 µM): 101% (inactive)
growth (KM12 colon; 1 µM): 88.4% (inactive)
growth (KM12 colon; 10 µM): 58.5% (inactive)
growth (KM12 colon; 30 µM): 64.6% (inactive)

CCCCCCCCCCCCOc1ccccc1C=O
growth (T-47D breast): 100% (inactive)
growth (MDA-MB-435 melanoma; 10 µM unless noted): 98.3% (inactive)
growth (SW-620 colon; 10 µM unless noted): 101% (inactive)
growth (MCF7 breast; 10 µM unless noted): 81.7% (inactive)
growth (HCT-116 colon; 10 µM unless noted): 103% (inactive)
growth (HCC-2998 colon; 10 µM unless noted): 90.2% (inactive)
growth (KM12 colon; 10 µM unless noted): 102% (inactive)

COc1ccc(Cn2c(NCCN=C(N)N)nc(=O)n(Cc3ccc(F)cc3)c2=O)cc1
growth (BT-549 breast; 10 µM unless noted): 86.9% (inactive) and 70.2% (inactive)
growth (MDA-MB-435 melanoma; 10 µM unless noted): 100% (inactive) and 109% (inactive)
growth (SW-620 colon; 10 µM unless noted): 101% (inactive) and 95.1% (inactive)
growth (MCF7 breast; 10 µM unless noted): 93.3% (inactive) and 93% (inactive)
growth (HCT-116 colon; 10 µM unless noted): 88.7% (inactive) and 98.3% (inactive)
growth (HCC-2998 colon; 10 µM unless noted): 104% (inactive) and 102% (inactive)
growth (KM12 colon; 10 µM unless noted): 114% (inactive) and 106% (inactive)

Cn1cc(-c2cc3c(Nc4ccc(CC(=O)Nc5cc(C(C)(C)C)on5)cc4)ncnc3[nH]2)cn1
growth (T-47D breast): -1.6% (active) and -13.9% (active)
growth (BT-549 breast; 10 µM unless noted): -15% (active) and -15.8% (active)
growth (MDA-MB-435 melanoma; 10 µM unless noted): -42.3% (active) and -0.328% (active)
growth (MCF7 breast; 10 µM unless noted): 4.99% (active) and 7.91% (active)
growth (HCT-116 colon; 10 µM unless noted): 0.379% (active) and 1.42% (active)
growth (HCC-2998 colon; 10 µM unless noted): -10.8% (active) and -2.61% (active)
growth (KM12 colon; 10 µM unless noted): -20.7% (active) and 3.37% (active)

CC1=C(/C=C/C(C)=C/C=C/C(C)=C/C(=O)Nc2ccc(O)cc2)C(C)(C)CCC1
growth (BT-549 breast; 10 µM unless noted): 21.9% (inactive)
growth (MDA-MB-435 melanoma; 10 µM unless noted): 31.7% (inactive)
growth (SW-620 colon; 10 µM unless noted): 67.2% (inactive)
growth (MCF7 breast; 10 µM unless noted): 8.82% (active)
growth (HCT-116 colon; 10 µM unless noted): 55.3% (inactive)
growth (HCC-2998 colon; 10 µM unless noted): 51% (inactive)
growth (KM12 colon; 10 µM unless noted): 34.2% (inactive)

O=C(N/N=C/c1ccccc1)N/N=C/c1ccccc1
growth (T-47D breast): 114% (inactive) and 106% (inactive)
growth (MDA-MB-435 melanoma; 10 µM unless noted): 104% (inactive) and 98.6% (inactive)
growth (SW-620 colon; 10 µM unless noted): 106% (inactive) and 96% (inactive)
growth (MCF7 breast; 10 µM unless noted): 99.1% (inactive) and 102% (inactive)
growth (HCT-116 colon; 10 µM unless noted): 107% (inactive)
growth (HCC-2998 colon; 10 µM unless noted): 101% (inactive) and 96.3% (inactive)
growth (KM12 colon; 10 µM unless noted): 99.8% (inactive) and 102% (inactive)

Reference: PubChem BioAssay (NCI)
